These results are taken from PubChem BioAssay (NCI).

The panel holds about 83,000 compounds, 20% with a hit somewhere; the sample as a whole holds those more often.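 Method: cells in 96-well plates; compound added at one concentration; 48 h incubation; percent growth measured; values under 10 scored active.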 A number with no mark means an inactive call. Active and inactive are the calls of the source.

One assay concerns HS 578T breast. Briefly: NCI-60 one-dose screen, 48 h (100 = growth as untreated, 0 = no growth, -100 = all killed). The following applies: 10 µM unless noted.
Regarding `COc1ccc(C(=NNS(=O)(=O)c2ccc(C)cc2)c2ccccc2)cc1OC`, the growth is 104%.
Still for that read-out and setting: to `CNC(=O)c1cc(Oc2ccc3c(c2)sc2nc(-c4ccc(N(C)C)cc4)cn23)ccn1` belongs 44.1%; to `CN1CCN(Cc2ccc(/C=N/Nc3ccnc4cc(Cl)ccc34)cc2)CC1`, 89.3%; to `O=C1Nc2ccccc2/C1=N\c1nnc(-c2ccccc2)o1`, 90.1%.
Still for that read-out and setting: as for `COc1ccc2c(c1)C=CC1(O2)Oc2ccc(OC)cc2C=C1C` (centres undefined), the figure is 22.3%; as for `Cn1cc(-c2nn3cc(-c4ccncc4)nc3s2)c2cc(Br)ccc21`, 54.3%.
Same read-out and setting: as for `C#Cc1nc(/C=C/CCCCCCC(=O)NO)cs1`, the figure is 80%.
With `CC[C@]12CC(C(=O)OC)=C3Nc4ccccc4[C@@]34CCN(C14)[C@@H]1c3cc4c(cc3O[C@@H]1[C@H]2O)NC1=C(C(=O)OC)C[C@@]2(CC)C3N(CC[C@@]143)C[C@H]1O[C@H]12` (some centres undefined), the growth is 12.2%.
Same read-out and setting: to `O=C(CCCCCCN1CC(=O)N2[C@@H](C3CC3)c3[nH]c4ccccc4c3C[C@H]2C1=O)NO` belongs 62%.

In a further assay the test system is NCI/ADR-RES ovarian. Described as above. To be noted: 10 µM unless noted.
On to `Nc1cc(C(=O)N/N=C\c2ccc(OC(F)F)c(OC3CCCC3)c2)nn1CC(O)c1ccccc1` (centres undefined), for which the growth was 109%.
Still for that read-out and setting: as for `Clc1ccc2[nH]cc(-c3nn4cc(-c5ccncc5)nc4s3)c2c1`, the figure is 2.69% (active).
In the case of `CN1CC[C@@H]2[C@@]3(C)CC[C@H](O)C(C)(C)[C@@H]3CC[C@@]2(C)[C@]2(C)CC[C@@]3(CO)CCC(C)(C)C[C@@H]3C12` (some centres undefined), the growth is 96.8%.
As for `Brc1cc(-c2cc(-c3ccc4c(c3)OCCO4)[nH]n2)cs1`, the growth is 17.4%.
`NS(=O)(=O)c1ccc(Nc2nc(Nc3ccccc3)nc(N3N=C(c4ccc(Cl)cc4)CC3c3ccc(Cl)cc3)n2)cc1` (centres undefined): the growth was 62.4%.
With `O=C(N/N=C\c1ccc([N+](=O)[O-])cc1)c1ccc2nc(-c3ccc(Br)cc3)[nH]c2c1`, the growth was 71.4%.
The same measure, in the same setting: as for `O=C(/C=C/c1cccc(C(F)(F)F)c1)Nc1cccc(C(F)(F)F)c1`, the figure is 46.4%; as for `Brc1cccc(-c2cc(-c3ccc4c(c3)OC=CO4)[nH]n2)c1`, 15.3%; as for `CCc1cc2c(cc1Cl)nc1c(=O)[nH]c(=O)nc-1n2CCOCC(C)C`, 74.1%.
Same read-out and setting: as for `CCCCSC1=C(Cl)CN(c2ccccc2)C1=O`, the figure is 103%; as for `Brc1ccc(-c2cc(-c3ccc4c(c3)OC=CO4)n[nH]2)s1`, 76.8%; as for `O=c1c2cc(-c3ccc(F)cc3F)ccc2n(Nc2ccccc2)c(=O)n1-c1cccc(C(F)(F)F)c1`, 3.74% (active).
The same measure, in the same setting: as for `CN1CCN(CCCCCC(=O)Nc2nc(-c3cccc(NS(=O)(=O)c4cccc5c(N(C)C)cccc45)c3)cs2)CC1`, the figure is 94.1%; as for `CCCCc1nc2c(N)nc3ccccc3c2n1Cc1cccc(CN)c1`, 93.5%; as for `CCCCCCCCCCCC(=O)NC(C)(C)C(=O)N1CCCC1C(=O)NC(C)(C)C(=O)NC(C)(C)C(=O)N1CCCC1C(=O)NC(C)(C)C(=O)NC(C)(C)C(=O)N1CCCC1C(=O)NC(C)C(=O)NCCC(=O)NC(C)C(=O)NC(C)(C)C(=O)NC(C)(C)C(=O)NC(C)(C)C(=O)NCCC(=O)NC(C)(C)C(=O)NC(C)(C)C(=O)NC(C)(C)C(=O)NC(C)C(=O)NCCC(=O)O` (centres undefined), -80.9% (active).
As for `NS(=O)(=O)c1ccc(Nc2nc(N/N=C/c3ccc4c(c3)OCO4)nc(Nc3ccccc3)n2)cc1`, the growth was 90.9%.
Still for that read-out and setting: to `O=[N+]([O-])c1ccc(NC(=S)NNC(=S)Nc2ccc(Br)cc2)cc1` belongs 84.5%; to `Cc1cc(=O)[nH]c(O)c1C#N`, 106%.
The same measure, in the same setting: to `Cc1ccc(OCc2occc2C(=O)N2CCOCC2)cc1` belongs 107%; to `O=C1C(SCc2ccccc2)=C(Cl)CN1c1ccccc1`, 102%.
On the same count and under the same terms, as for `COc1ccc(C2C(C#N)=C(/N=C/c3ccc(Cl)cc3)Oc3c2sc2c(C)cccc32)cc1` (centres undefined), the figure is 11.2%; as for `CN(C)CCNc1ccc2ncc(C#Cc3cncc(C(=O)Nc4ccc(CN5CCN(C)CC5)c(C(F)(F)F)c4)c3)n2n1`, 76%; as for `CN1CCC[C@]2(C)[C@H]3CC[C@@H]4[C@@H]5[C@H]6OC[C@@]5(CCC6(C)C)CC[C@@]4(C)[C@]3(C)CC[C@H]2C1(C)C`, 95.5%.
With `COc1ccccc1/C=C/C(=O)c1nnn(-c2ccc(F)cc2)c1C`, the growth was 34.3%.
For the compound `CC(C)[C@H]1c2[nH]c3ccccc3c2C[C@H]2C(=O)N(CCCCCCC(=O)NO)CC(=O)N12`, the growth is 95.3%.
